High-throughput results from PubChem.
BRCA1 expr act: BRCA1 expression activation; MCF7-BRCA1-FFLuc reporter, luminescence, 48 h; response scale: scaled: vehicle 0%, 10 µM genistein 100%; Potency, µM (series often up to 46.1 µM), most hits filed as activators; hit rate 1.1% among 380,000; note: nearly all actives have a fitted effect of over 80% in size
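Activators of BRCA1 expression were detected as increased firefly luciferase luminescence in engineered MCF7 cells after 48 h compound incubation. Signals were scaled to genistein 10 microM as full activation.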
GLP1R cytotox: cytotoxicity counter-screen for GLP-1 receptor inverse agonists. hit rate 0.13% among 410,000. HEK293 cAMP-luciferase reporter cells, luminescence, 24 h. Potency, µM (doses to about 38.3 µM), most hits filed as inhibitors. AID 624418;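 note: loss of luciferase light is scored as toxicity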
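Luminescence readout: signal drop marks cytotoxicity. Plated cells grew 12 h at 37 °C, 5% CO2, received 23 nL compound for 24 h, then got luciferase reagent, read after 12 min at RT.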
GLP-1R inv ag: inverse agonists of human GLP-1 receptor. hit rate 1.6% among 410,000. HEK293 GLP-1R CRE-luciferase, luminescence, 24 h; GLP-1R form is constitutively active. Potency, µM (highest dose often 38.3 µM), hits mostly inhibitors; note: nearly all actives have a fitted effect of over 55% in size
Target sequence (P43220 whole entry, looked up): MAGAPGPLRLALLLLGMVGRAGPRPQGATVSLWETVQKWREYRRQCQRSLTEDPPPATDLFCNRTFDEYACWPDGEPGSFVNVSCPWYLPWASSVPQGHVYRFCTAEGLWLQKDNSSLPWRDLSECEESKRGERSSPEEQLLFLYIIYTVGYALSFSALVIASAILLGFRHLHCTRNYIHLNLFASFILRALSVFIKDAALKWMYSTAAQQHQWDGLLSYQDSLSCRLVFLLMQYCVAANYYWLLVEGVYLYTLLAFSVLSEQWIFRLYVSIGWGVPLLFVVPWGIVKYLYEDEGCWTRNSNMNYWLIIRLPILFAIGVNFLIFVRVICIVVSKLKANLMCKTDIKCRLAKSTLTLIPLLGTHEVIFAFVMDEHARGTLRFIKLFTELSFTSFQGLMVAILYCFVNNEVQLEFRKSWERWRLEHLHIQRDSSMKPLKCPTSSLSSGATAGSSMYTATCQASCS
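Assay principle: reduced luminescence from a cAMP-responsive reporter in HEK293 cells co-expressing a constitutively active GLP-1R. Conditions: 24 hr compound incubation, 37 deg C, 5% CO2.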
Mito fusion yeast: inhibitors of mitochondrial division or activators of mitochondrial fusion; S. cerevisiae fusion-defective mutant growth rescue, CellTiterGlo 48 h; AID 485298; Potency, µM (doses to about 46.1 µM), hits mostly activators; hit rate 0.23% among 320,000; note: nearly all actives have a fitted effect of over 45% in size
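Luminescent cell viability in 1536-well qHTS format served as the measure of rescued growth in ts fusion-mutant S. cerevisiae cultured on non-fermentable YPEG for 48 hours at 37C.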
GLP-1R agonist: GLP-1 receptor (human) agonism. P43220. HEK293 GLP-1R CRE-luciferase, luminescence, 4-6 h; cells express a hypersensitive GLP-1R form. Potency, µM (top dose mostly 45.6 µM), most hits filed as activators. hit rate 0.007% among 380,000. AID 624172
A number is an active result; - = inactive; ? = inconclusive; . = not tested or not shown; [ ] = remark or other dose. The list is not random: actives were taken first. Their share in the collection is about 2.8%. Calls come from the whole dose curve; as a rule, active = well fitted curve in the direction sought with a large enough effect; inconclusive = small, poorly fitted or top-dose-only effect, or another doubt; inactive = no such curve, though single readings can be large; an effect the other way counts as inactive or inconclusive.

SMILES	BRCA1 expr act	GLP1R cytotox	GLP-1R inv ag	Mito fusion yeast	GLP-1R agonist
CC(C)NC(=O)c1c(CSc2ccccc2)noc1C(=O)NCc1ccccc1	-	-	?	-	-
FC(F)(F)c1ccc(CN2C[C@@H]3C(c4ccccc4)C4(c5cccnc5)CC3(C4)[C@H]2c2ccccc2)cc1 (some centres not stated)	-	-	11µM	-	-
O=C1C=CC2(C=C1)O[C@H](Cc1ccccc1)[C@@H](Cc1ccccc1)O2	-	2µM	?	.	-
O=C(/C=C/c1ccccc1)CC(O)(c1ccccc1)C(F)(F)F (configuration not stated)	-	-	11µM	-	-
O=C(Nc1ccc(Cl)cc1C(=O)NCC1CCCO1)c1ccc(Cl)cc1Cl (configuration not stated)	-	-	?	-	-
COC(=O)C1C(=O)C2=C(CC1C)NC(C)=C(C(=O)OC1CCCCC1)C2c1ccc(N(C)C)cc1 (configuration not stated)	-	-	10µM	-	-
Nc1nc(NC2CCCC2)cc(=O)[nH]1	-	-	-	.	-
Cn1c(NCC(O)c2ccccc2)nc2c1c(=O)n(Cc1ccc(Cl)cc1)c(=O)n2C (configuration not stated)	-	-	?	-	-
COc1cccc(-c2nc(CCl)cs2)c1	-	-	-	-	-
N#C/C(=C/c1ccc(N2CCCCC2)cc1)c1cccc(F)c1	7.9µM	-[1.53 µM]	?	-	-
Cc1ccc(NC(=O)C2(NC(=O)c3cccc(N4C(=O)CSC4c4ccccc4)c3)CCCCC2)cc1 (configuration not stated)	-	-	6.3µM	-	-
CCN(c1ccccc1)S(=O)(=O)c1cc(C(=O)NCC(c2ccco2)N2CCCCC2)ccc1C (configuration not stated)	-	?	8.9µM	.	-
O=C(CSc1nc2ccccc2c(=O)n1CCCN1CCOCC1)c1c[nH]c2ccccc12	-	?	?	-	-
CCC(Sc1nc2ccc(C)cc2[nH]1)C(=O)O (configuration not stated)	-	-	-	-	-
CC(C)(C)c1cc(/C=N/O)cc(C(C)(C)C)c1O	-	-	10µM	?	-
COc1ccc(Cl)cc1NC(=O)CN(C)C(=O)c1ccc(C)s1	-	-	5.6µM	-	-
CC(=O)c1ccc(OCC(O)CN(C)CCOc2ccc(Br)cc2)cc1 (configuration not stated)	-	-	10µM	-	-
FC(F)(F)c1cccc(NC(=S)NNC(=S)Nc2cccc(C(F)(F)F)c2)c1	.	.	.	-	.
c1ccc(CN2CCN(c3nc4ccccc4s3)CC2)cc1	?	-	-	-	-
Cc1ccc(SCC(=O)Nc2ccc(N3CCN(C)CC3)c(F)c2)cc1	?	-	?	-	-
C/C(=N/OC(=O)C1CC1)c1cc(-c2ccc(Cl)cc2)no1	3.98µM	-	-	-	-
N#CC(c1ccc(Cl)cc1)c1ccc2c(C(F)(F)F)cc(C(F)(F)F)nc2n1 (configuration not stated)	-	7.94µM	7.08µM	-	-
CCCc1nc2ccccc2c(C(=O)OCC(=O)N2CCc3ccccc32)c1CC	-	-	2.8µM	?	-
C/C(=N\OC(=O)c1ccccc1)c1cc(-c2ccc(Cl)cc2)no1	2.82µM	-	-	-	-
Cc1ccc2c(c1)C(=O)N1[C@H]3c4cc(Br)ccc4OC[C@@H]3[C@H](c3ccccc3)[C@]1(C)C(=O)N2	-	-	-	.	-
SMILES	BRCA1 expr act	GLP1R cytotox	GLP-1R inv ag	Mito fusion yeast	GLP-1R agonist
Cc1[nH]n(C(N)=S)c(=O)c1N=Nc1ccc2ccccc2c1	-	?	?	-	-
Cc1ccc(CN2C(=O)C(Cc3ccccc3)Nc3ncnc(N4CCN(c5ccccc5)CC4)c32)cc1 (configuration not stated)	-	-	?	11.2µM	-
C=CCn1cnc2c(NCc3ccccc3)ncnc21	4µM	-	-	-	-
Cc1c(C(=O)N2CCOCC2)c(S(=O)(=O)Nc2ccc(Br)cc2F)c(C)n1C	-	-	-	-	-
COc1cc(CNCCc2c[nH]c3ccccc23)ccc1OCc1ccccc1F	-	-	7.9µM	-	-
O=S(=O)(c1ccc(N2CCCC2c2nc3ccccc3s2)nc1)N1CCOCC1 (configuration not stated)	-	-	-	-	-
COc1cc2c(cc1OC)C(c1ccc([N+](=O)[O-])cc1)NCC2 (configuration not stated)	-	-	-	-	-
COc1cc(C(=O)O/N=C(\N)Cc2ccc([N+](=O)[O-])cc2)cc(OC)c1OC	-	?	?	-	-
Cc1cccc2sc(N(CCCN(C)C)C(=O)c3ccc(C(=O)c4ccccc4)cc3)nc12	-	?	5.01µM	-	-
CCOC(=O)c1ccc(Nc2ncnc3ccccc23)cc1	-	-	-	-	-
Cc1cc(/C=C2\SC(=S)NC2=O)c(C)n1C1CC1	12.6µM	-	-	-	-
CC1CC1C(=O)Nc1ccc(-c2ccccc2)cc1 (configuration not stated)	2.51µM	-	?	?	-
Oc1c(Cl)cc(Oc2cc(Cl)c(O)c(CN3CCOCC3)c2)cc1CN1CCOCC1	-	-	11.2µM	.	-
Cc1ccc2nc(SCC3CCCCO3)[nH]c2c1 (configuration not stated)	?	-	3.5µM	-	-
O=C1c2ccccc2C(=O)N1CSc1nnc(Nc2ccccc2F)s1	-	-	-	-	-
CN(c1ccccc1)S(=O)(=O)c1nnc(NC(=O)COc2ccccc2)s1	-	-	-	-	-
COc1ccccc1NC(=O)c1ccc(COc2ccc(C)c(C)c2)o1	.	-	-	.	.
COc1ccc(NS(=O)(=O)c2cc(NC(=O)CCNC(C)=O)ccc2N2CCCCC2)cc1	-	-	-	-	-
CCOc1cc(/C=N\Nc2nc(Nc3ccccc3)nc(N3CCOCC3)n2)ccc1OC(=O)c1ccco1	-	-	7.1µM	-	-
CC(=O)c1ccc(N2CCc3ccccc3C2)c([N+](=O)[O-])c1	-	-	3.16µM	-	-
CC1=C(C(=O)OCc2ccccc2)C(c2cccs2)N2C(=O)CCSC2=N1 (configuration not stated)	-	-	11µM	-	-
COc1ccc(Br)cc1/C=C/C(=O)Nc1ccc2ccccc2c1	-	-	-	?	-
CC(=O)c1cccc(Nc2nc(-c3cccc(C)c3)nc3ccccc23)c1	.	-	?	.	.
CN(C)CCCN(Cc1ccccc1)C(=S)Nc1ccc(F)c(Cl)c1	-	?	1.78µM	-	-
COc1ccc(-n2c(=S)[nH]c3cc(C(=O)Nc4ccc(C)c(F)c4)ccc3c2=O)c(OC)c1	-	-	7.1µM	-	-
COc1cc(C(=O)N(Cc2cc3cc(C)ccc3[nH]c2=O)CC2CCCO2)cc(OC)c1OC (configuration not stated)	-	-	-	-	-
COc1ccc(CN2CC(=O)N3[C@H]4c5ccc(OC)cc5OC[C@@H]4[C@H](c4ccccc4)[C@]3(C)C2=O)cc1	-	-	?	-	-
